Several values for one entry are separate records, joined by “and”; a condition that tells them apart may be missing. Identical values can stand only once. Screen size: about 5,500 compounds; about 2,000 (36%) were called active. Another 18% or so got no clear call; they are omitted. Rule as the data show it: active = normalized growth mostly below about 0.91 (no sharp cut-off); inconclusive = no clear call, values can overlap the other calls; inactive = mostly above about 0.92. This is one part of the list.
Test: chemical genetic growth profiling, strain panel (AID 1159580);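 also: tested at 20 µM; growth read once vehicle control cultures reached saturation at 30 °C; 1 = growth at the plate median or of vehicle wells; lower values mean less growth of the strain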
Conditions: S. cerevisiae deletion strains, growth OD
[1] = locus YHR030C, strain SLT2, hits give low values
[2] = locus YHR079C, strain IRE1, hits give low values
[3] = locus YJL095W, strain BCK1, hits give low values
[4] = locus YJR066W, strain TOR1, hits give low values
[5] = locus YLR113W, strain HOG1, hits give low values
[6] = locus YNL183C, strain NPR1, hits give low values
[7] = locus YOR231W, strain MKK1, hits give low values
[8] = locus YPL256C, strain CLN2, hits give low values

Measured: normalized growth

COc1ccc(-c2coc3cc(O)ccc3c2=O)cc1
inactive: locus YAL021C, strain ccr4, hits give low values 1 | locus YAL026C, strain drs2, hits give low values 0.943 | locus YAL030W, strain snc1, hits give low values 0.986 | locus YBL061C, strain skt5, hits give low values 0.983 | locus YBR009C, strain hhf1, hits give low values 0.953 | locus YBR023C, strain chs3, hits give low values 0.98 | locus YBR171W, strain sec66, hits give low values 0.973 | locus YBR229C, strain ROT2, hits give low values 0.967 | locus YBR231C, strain swc5, hits give low values 0.964 | locus YBR279W, strain paf1, hits give low values 0.993 | locus YCL011C, strain gbp2, hits give low values 0.965 | locus YCL016C, strain dcc1, hits give low values 0.974 | locus YCL029C, strain bik1, hits give low values 0.949 | locus YCL061C, strain MRC1, hits give low values 0.959 | locus YCL069W, strain vba3, hits give low values 0.98 | locus YCR088W, strain abp1, hits give low values 0.982 | locus YDL005C, strain med2, hits give low values 0.982 | locus YDL035C, strain GPR1, hits give low values 0.933 | locus YDL040C, strain nat1, hits give low values 0.985 | locus YDL074C, strain BRE1, hits give low values 0.839 | locus YDL101C, strain DUN1, hits give low values 0.916 | locus YDL185W, strain tfp1, hits give low values 0.964 | locus YDR001C, strain nth1, hits give low values 0.978 | locus YDR069C, strain doa4, hits give low values 1.01 | locus YDR101C, strain arx1, hits give low values 0.941 | locus YDR137W, strain rgp1, hits give low values 0.906 | locus YDR159W, strain sac3, hits give low values 0.955 | locus YDR162C, strain NBP2, hits give low values 0.894 | locus YDR195W, strain ref2 1.13 | locus YDR297W, strain sur2, hits give low values 0.978 | locus YDR334W, strain swr1, hits give low values 0.989 | locus YDR335W, strain msn5, hits give low values 0.99 | locus YDR388W, hits give low values 0.964 | locus YEL003W, strain gim4, hits give low values 0.977 | locus YEL037C, strain rad23, hits give low values 0.983 | locus YEL061C, strain CIN8 (second series), hits give low values 0.986 | locus YER015W, strain faa2, hits give low values 0.989 | locus YER016W, strain bim1, hits give low values 0.979 | locus YER110C, hits give low values 0.974 | locus YER111C, strain swi4, hits give low values 0.992 | locus YER155C, strain BEM2 (second series), hits give low values 0.907 | locus YER155C, strain BEM2, hits give low values 0.962 | locus YER167W, strain BCK2, hits give low values 0.973 | locus YFR010W, strain ubp6, hits give low values 0.984 | locus YGL167C, strain pmr1, hits give low values 0.997 | locus YGL173C, strain kem1, hits give low values 0.979 | locus YGL227W, strain vid30, hits give low values 0.981 | locus YGL240W, strain doc1, hits give low values 0.916 | locus YGL253W, strain hxk2, hits give low values 0.932 | locus YHR013C, strain ard1, hits give low values 0.977 | locus YHR027C, strain rpn1, hits give low values 0.995 | [1] 0.975 and 0.906 | locus YHR079C, strain IRE1 (second series), hits give low values 0.969 | [2] 0.936 | locus YHR094C, strain hxt1, hits give low values 0.96 | locus YHR129C, strain ARP1, hits give low values 0.929 | locus YHR142W, strain chs7, hits give low values 0.893 | locus YIL066C, strain RNR3, hits give low values 0.957 | locus YIL073C, strain SPO22, hits give low values 0.886 | locus YIL125W, strain kgd1, hits give low values 0.966 | locus YIR030C, strain dcg1, hits give low values 0.961 | locus YJL092W, strain hpr5, hits give low values 0.974 | locus YJL095W, strain BCK1 (second series), hits give low values 0.987 | [3] 0.81 and 0.908 | locus YJL115W, strain asf1, hits give low values 0.998 | locus YJL129C, strain trk1, hits give low values 0.954 | locus YJL134W, strain LCB3, hits give low values 0.98 | locus YJL154C, strain vps35, hits give low values 0.982 | locus YJL164C, strain tpk1, hits give low values 0.943 | locus YJL166W, strain qcr8, hits give low values 0.951 | locus YJL168C, strain set2, hits give low values 0.977 | locus YJL187C, strain SWE1 (second series), hits give low values 0.879 | locus YJL187C, strain SWE1, hits give low values 0.984 | [4] 0.836 | locus YKL009W, strain mrt4, hits give low values 0.914 | locus YKL068W, hits give low values 0.965 | locus YKL085W, strain MDH1 (second series), hits give low values 0.968 | locus YKL085W, strain MDH1, hits give low values 0.968 | locus YKL160W, strain elf1, hits give low values 0.942 | locus YKR026C, strain gcn3, hits give low values 0.981 | locus YKR091W, strain srl3, hits give low values 0.984 | locus YLL001W, strain dnm1, hits give low values 0.954 | locus YLL026W, hits give low values 0.977 | locus YLL041C, strain sdh2, hits give low values 0.983 | locus YLR027C, strain aat2, hits give low values 0.965 | locus YLR039C, strain RIC1, hits give low values 0.784 | locus YLR058C, strain SHM2, hits give low values 0.906 | locus YLR102C, strain apc9, hits give low values 0.975 | [5] 0.992 | locus YLR221C, strain rsa3, hits give low values 0.929 | locus YLR258W, strain gsy2, hits give low values 0.99 | locus YLR262C, strain YPT6 (second series), hits give low values 0.881 | locus YLR268W, strain sec22, hits give low values 0.9 | locus YLR320W, strain mms22, hits give low values 0.919 | locus YLR342W, strain FKS1 (second series), hits give low values 0.876 | locus YLR342W, strain FKS1, hits give low values 0.975 | locus YLR357W, strain rsc2, hits give low values 0.95 | locus YLR371W, strain rom2, hits give low values 0.993 | locus YLR384C, strain iki3, hits give low values 0.989 | locus YML016C, strain PPZ1, hits give low values 0.959 | locus YML032C, strain rad52, hits give low values 0.933 | locus YML120C, strain ndi1, hits give low values 0.955 | locus YML124C, strain tub3, hits give low values 0.974 | locus YMR058W, strain fet3, hits give low values 0.952 | locus YMR078C, strain ctf18, hits give low values 0.961 | locus YMR125W, strain sto1, hits give low values 0.98 | locus YMR129W, hits give low values 0.981 | locus YMR205C, strain PFK2, hits give low values 0.972 | locus YMR223W, strain ubp8, hits give low values 0.913 | locus YMR231W, strain pep5, hits give low values 1 | locus YMR307W, strain GAS1, hits give low values 0.706 | locus YNL067W, strain RPL9B, hits give low values 0.87 | locus YNL071W, strain lat1, hits give low values 0.924 | [6] 0.872 | locus YNL209W, strain ssb2, hits give low values 0.987 | locus YNL248C, strain rpa49, hits give low values 0.94 | locus YNL250W, strain rad50, hits give low values 0.944 | locus YNL271C, strain bni1, hits give low values 0.941 | locus YNL298W, strain CLA4, hits give low values 0.928 | locus YNL322C, strain KRE1 (second series), hits give low values 0.979 | locus YNR049C, strain mso1, hits give low values 0.986 | locus YNR052C, strain pop2, hits give low values 0.927 | locus YOL012C, strain htz1 0.948 | locus YOL147C, strain pex11, hits give low values 0.934 | locus YOR001W, strain rrp6, hits give low values 0.952 | locus YOR061W, strain CKA2, hits give low values 0.985 | locus YOR069W, strain VPS5, hits give low values 0.927 | locus YOR070C, strain gyp1, hits give low values 0.975 | locus YOR080W, strain dia2, hits give low values 0.993 | locus YOR083W, strain WHI5, hits give low values 0.91 | locus YOR106W, strain vam3, hits give low values 0.915 | locus YOR136W, strain idh2, hits give low values 0.95 | locus YOR144C, strain elg1, hits give low values 0.968 | locus YOR184W, strain ser1, hits give low values 0.931 | [7] 0.934 | locus YOR265W, strain rbl2, hits give low values 0.999 | locus YOR270C, strain vph1, hits give low values 0.807 | locus YOR290C, strain snf2, hits give low values 0.88 | locus YOR316C, strain cot1, hits give low values 0.96 | locus YPL051W, strain arl3, hits give low values 0.943 | locus YPL078C, strain atp4, hits give low values 0.905 | locus YPL106C, strain sse1, hits give low values 0.984 | locus YPL240C, strain hsp82, hits give low values 0.984 | locus YPL241C, strain CIN2, hits give low values 0.998 | [8] 0.922 | locus YPR119W, strain clb2, hits give low values 0.973 | locus YPR141C, strain kar3, hits give low values 0.967 | locus YPR167C, strain met16, hits give low values 0.93 | strain wtn01, hits give low values 0.911
active: locus YBR021W, strain FUR4, hits give low values 0.751 | locus YDL192W, strain arf1, hits give low values 0.912 | locus YDR318W, strain mcm21, hits give low values 0.896 | locus YDR392W, strain spt3, hits give low values 0.726 | locus YDR502C, strain sam2, hits give low values 0.878 | locus YGL078C, strain dbp3, hits give low values 0.91 | locus YGL086W, strain mad1, hits give low values 0.884 | locus YGL248W, strain PDE1, hits give low values 0.853 | locus YGR135W, strain pre9, hits give low values 0.821 | locus YGR252W, strain gcn5, hits give low values 0.698 | locus YHR200W, strain rpn10, hits give low values 0.904 | locus YKR001C, strain vps1, hits give low values 0.837 | locus YLR330W, strain CHS5, hits give low values 0.896 | locus YLR418C, strain cdc73, hits give low values 0.74 | locus YNL233W, strain BNI4, hits give low values 0.827 | locus YNL307C, strain MCK1, hits give low values 0.847 | locus YPR163C, strain tif3, hits give low values 0.794

COc1ccc2c(=O)c(-c3ccc(O)cc3)coc2c1
inactive: [1] 0.966 | [2] 0.939 | [3] 0.962 | [4] 0.918 | [5] 0.955 | [6] 0.918 | [7] 0.942 | [8] 0.925

From PubChem BioAssay AID1159580 (chemical genetic matrix, 2015)
